Publication PMC12864922, “TDP-43 directly inhibits mRNA accumulation in neurites through modulation of mRNA stability”
In all, about 9,900 sequences were measured (“r (bound/input frequency ratio)”: median about 0.7, highest 2% from about 6.5 on). The list comes from a sample in which the highest values are over-represented; it also holds similar and randomly drawn sequences.

B1: ENSMUSG00000029028.57|Lrrc47 (ssRNA)
RNA: GGGAGUUCUACAGUCCGACGAUCGCUUCGAUAUCCGCAUGCUAGUAGAUCUUUGUAGGUGUAGGUAUGCUGUAGGUAUCUGGGUGUGGGUAUGCUGUAGAUGUCUGUGUAGGUGUGGAUAUGCUGUAGGUAUCUGGGUGUGCUGUAGGUGUCUGUGUGGGUGUGGGUGUGCUGUGGGUGUCUGUGUGGGUGUGCUGUAGGUGUCUGUAGGUGUGGGUAUGCUGCAGGUGUGGGUGUGCUGUAGAUCUCUAUAGGUGUGGGUGUGCUGUAGGGGUCUGUGUGGGUAUAGGUGUGGGUGUGCUGUCUCUUGCGGUCGCACUAGUGUGGAAUUCUCGGGUGUCAAGG
B2: ENSMUSG00000061578.309|Ksr2 (ssRNA)
RNA: GGGAGUUCUACAGUCCGACGAUCGCUUCGAUAUCCGCAUGCUAAAGUAAGAGAGGAGAGAGCCAGGGAGGGCUGAAGCUCUGGGACCCUGAAGUGUCCCCCGGGAACUGGGACUCACUCAUCUUCUCCUGUUUGUAGCUCAAUGACCCAGUGGGUCACAGUUCUAGGCGCUCCAAGGAAGCCAGGGGAGGGGGACUCCUCAGGAAGGAGUGACCAGUCACCUGCCUCCCAGGGUUCUGCCUUGCCCUUAAGCUAGGGUCCUUCAAGCAUCCACAGACUUAGAGUGUGGUGGUAACAUGCUUGUCUCUUGCGGUCGCACUAGUGUGGAAUUCUCGGGUGUCAAGG
B3: ENSMUSG00000028439.219|Fam219a (ssRNA)
RNA: GGGAGUUCUACAGUCCGACGAUCGCUUCGAUAUCCGCAUGCUAGCAUUCUCCCUGAGCUCCUAAGCAAUUCCCAGGCUUCUCUAGGGCUUCAGUUCUCACAACUGGAAAAUAAAGAGUAGCUGACAUCACCGACAGAGUCUUUUCAUACCAGAAGGAAUUUCUUCACAGGAGUUUCUGCAAAAGACUAUGACAUCUGUGUGUCUGUGGUCUCACGAGGUACCUGGAGGUGUAUGUGCACGGACAUGGGAAGUACGUGAAGAUUUAUUUCGGGAAAAGUGGUGUGUGUGUAGCUGUACUGGGUGCUCUUGCGGUCGCACUAGUGUGGAAUUCUCGGGUGUCAAGG
B4: ENSMUSG00000028439.221|Fam219a (ssRNA)
RNA: GGGAGUUCUACAGUCCGACGAUCGCUUCGAUAUCCGCAUGCUAAGCUCCUAAGCAAUUCCCAGGCUUCUCUAGGGCUUCAGUUCUCACAACUGGAAAAUAAAGAGUAGCUGACAUCACCGACAGAGUCUUUUCAUACCAGAAGGAAUUUCUUCACAGGAGUUUCUGCAAAAGACUAUGACAUCUGUGUGUCUGUGGUCUCACGAGGUACCUGGAGGUGUAUGUGCACGGACAUGGGAAGUACGUGAAGAUUUAUUUCGGGAAAAGUGGUGUGUGUGUAGCUGUACUGGGUGUCAUGUAUGCUGCUCUUGCGGUCGCACUAGUGUGGAAUUCUCGGGUGUCAAGG
B5: ENSMUSG00000032194.288|Kank2 (ssRNA)
RNA: GGGAGUUCUACAGUCCGACGAUCGCUUCGAUAUCCGCAUGCUAGGAUGAGUGUGGGGUGGGUGGAUGGAUAAAUGAGCAAUGGAUGAGAAACUGGGUUGGCUGGUGGGUAGAUGUCAUGAUGGAGUCUUUGCACGUGUAUGAAACAGAAAACCAAACUUCAGGACAGACAGCUGCUGGUGUCUCUGGAUGCUCACAGCCUAGGGCACAUUUGAAAGGUCGUGCUCUGAGCUGAGCCCUGAGUUCCAGCCUUGUAGCCAGCAAGGGAGUUUAUUUAAGGUUCUGGAAGCAUCAGCUAUGACCCACUCUUGCGGUCGCACUAGUGUGGAAUUCUCGGGUGUCAAGG
B6: ENSMUSG00000032194.282|Kank2 (ssRNA)
RNA: GGGAGUUCUACAGUCCGACGAUCGCUUCGAUAUCCGCAUGCUAGGAUGGAUGGACAGGUGGGUGGAUGGAUGGGUGGACGGAUGAGUGUGGGGUGGGUGGAUGGAUAAAUGAGCAAUGGAUGAGAAACUGGGUUGGCUGGUGGGUAGAUGUCAUGAUGGAGUCUUUGCACGUGUAUGAAACAGAAAACCAAACUUCAGGACAGACAGCUGCUGGUGUCUCUGGAUGCUCACAGCCUAGGGCACAUUUGAAAGGUCGUGCUCUGAGCUGAGCCCUGAGUUCCAGCCUUGUAGCCAGCAAGGGAGCUCUUGCGGUCGCACUAGUGUGGAAUUCUCGGGUGUCAAGG
B7: ENSMUSG00000032194.229|Kank2 (ssRNA)
RNA: GGGAGUUCUACAGUCCGACGAUCGCUUCGAUAUCCGCAUGCUAUCAAGUCUCCCUGUCGUAUCCAGAUCACAGCUGAACCCACUGGGCCUUGGCGCCAAACCUCAGCAGGGCAGCAUUGAGACUCAUGGACUAAAGGAAAGUGUUCACUCUUCUAGACAAGUGGGUCUCUUGGUUUGAUGGAGUCUUACUCCGCUUGAGUUUUGUAGAAGGGGUUUGUCUAAGGCAUAGAGGCUUGGUUGGCAUAAGAAAAUAAGAUGGACAGAUGGAUGGGUGGAUGGAUGGAUGGCUGAUUGAGUGGGUGGCUCUUGCGGUCGCACUAGUGUGGAAUUCUCGGGUGUCAAGG

molecular target: TDP-43 (Homo sapiens, UniProt Q13148 1-414); experiment: RNA Bind-n-Seq with designed 260-mer pool; 25 mM Tris-HCl, 150 mM KCl, 3 mM MgCl2, BSA (printed 500 mg/mL), 20 units/mL SUPERase IN; pH not stated; 500 nM RNA pool, 1 h, 4 C; TDP-43 5, 50, 500 nM; high values mean tight binding; settings: protein: recombinant; tags: SBP (GST cleaved off with PreScission; pGEX-GST-SBP)
Procedure, shortened: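 Streptavidin beads captured recombinant SBP-tagged TDP-43 at 5, 50 or 500 nM, and the beads were incubated for 1 h at 4 °C with 500 nM of an in vitro-transcribed pool of 260-nt 3′ UTR oligos in 25 mM Tris-HCl, 150 mM KCl, 3 mM MgCl2, BSA and SUPERase IN. After washing, bound RNA was eluted with biotin, reverse transcribed, PCR-amplified and sequenced. Binding is reported as R, the mapped-read-normalized abundance of each oligo in the bound sample divided by its abundance in the input. Two independent protein batches served as duplicates.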

TDP-43, sequence (Q13148 whole entry): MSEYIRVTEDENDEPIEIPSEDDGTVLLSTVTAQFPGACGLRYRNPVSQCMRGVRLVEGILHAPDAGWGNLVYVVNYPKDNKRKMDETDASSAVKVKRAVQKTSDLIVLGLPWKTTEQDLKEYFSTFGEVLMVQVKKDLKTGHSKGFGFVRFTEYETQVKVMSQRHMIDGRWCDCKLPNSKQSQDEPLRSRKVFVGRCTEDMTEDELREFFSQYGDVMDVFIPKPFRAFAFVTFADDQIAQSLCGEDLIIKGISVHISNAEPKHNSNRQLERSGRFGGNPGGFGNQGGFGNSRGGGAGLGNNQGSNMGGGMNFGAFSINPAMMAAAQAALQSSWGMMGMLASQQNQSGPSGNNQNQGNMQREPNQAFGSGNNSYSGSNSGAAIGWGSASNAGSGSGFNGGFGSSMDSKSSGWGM

Row | Binder | binding signal
1 | B1 | 6.24 R (bound/input frequency ratio)
2 | B2 | 1.33 R (bound/input frequency ratio)
3 | B3 | 1.85 R (bound/input frequency ratio)
4 | B4 | 2.59 R (bound/input frequency ratio)
5 | B5 | 6.68 R (bound/input frequency ratio)
6 | B6 | 6.52 R (bound/input frequency ratio)
7 | B7 | 4.54 R (bound/input frequency ratio)
